Screens from PubChem.
The list is not random: actives were taken first. Their share in the collection is about 10%.
JMJD2A Tudor inh = qHTS Assay for Inhibitors of JMJD2A-Tudor Domain | Lysine-specific demethylase 4A (Homo sapiens), O75164 | AlphaScreen JMJD2A-Tudor / H3K4me3 peptide binding | Potency, µM (highest dose often 114 µM), most hits filed as inhibitors | 4.4% of 390,000 active | AID 504339, 2011; also: nearly all actives have a fitted effect of over 50% in size
HP1b chromo inh = HTS for Inhibitors of HP1-beta Chromodomain Interactions with Methylated Histone Tails | 0.56% of 390,000 active | Chromobox protein homolog 1 (Homo sapiens), P83916 | AlphaScreen HP1-beta / biotin-H3K9me3 peptide binding | Potency, µM (doses to about 114 µM), usual class: inhibitors; also: nearly all actives have a fitted effect of over 70% in size
Target sequence (P83916 whole entry, looked up): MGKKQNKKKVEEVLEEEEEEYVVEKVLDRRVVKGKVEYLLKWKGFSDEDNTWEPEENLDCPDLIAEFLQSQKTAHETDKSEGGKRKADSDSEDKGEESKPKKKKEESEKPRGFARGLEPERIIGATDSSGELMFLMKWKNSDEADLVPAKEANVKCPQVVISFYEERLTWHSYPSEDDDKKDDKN
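Compound inhibition of the preformed complex between 50 nM HP1-beta and 50 nM biotinylated H3K9me3 peptide was read by AlphaScreen. Buffer was PBS pH 7.4 with 0.01% Tween-20. Incubations ran 30 min at room temperature, with 10 ug/mL donor/acceptor beads.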
GLS inh = qHTS for Inhibitors of Glutaminase (GLS); GLS enzymatic activity, qHTS titration; Potency, µM (doses to about 45.5 µM), hits mostly inhibitors; 0.21% of 410,000 active; Glutaminase kidney isoform, mitochondrial (Homo sapiens), O94925
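Two-point fluorescence kinetic (t0, 30 min RT) for hKGA; glutamate detected via glutamate oxidase–HRP–Amplex Red. Substrate: 1 mM L-glutamine solution; buffer 45 mM KH2PO4, pH 8.2.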
BAZ2B block = qHTS Assay for Inhibitors of BAZ2B; AID 504333, 2011; AlphaScreen BAZ2B-H3K14Ac peptide displacement; 4.4% of 360,000 active; Potency, µM (titrated, usually from 114 µM), actives largely listed as inhibitors; Bromodomain adjacent to zinc finger domain protein 2B (Homo sapiens), Q9UIF8; also: nearly all actives have a fitted effect of over 60% in size
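Inhibition is scored as reduced AlphaScreen emission. The BAZ2B/b-H3(5-23)K14Ac complex (50 nM each) in PBS pH 7.4, 0.01% Tween-20 meets compound (up to 110 uM) for 30 min at RT before bead addition.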
G9a block = qHTS Assay for Inhibitors of Histone Lysine Methyltransferase G9a. Histone-lysine N-methyltransferase EHMT2 (Homo sapiens), Q96KQ7. G9a H3K9 monomethylation, AlphaScreen, 2 h. Potency, µM (highest dose often 102 µM), hits mostly inhibitors. 8.8% of 350,000 active; also: nearly all actives have a fitted effect of over 75% in size
Target sequence (Q96KQ7 913-1193 limits assumed): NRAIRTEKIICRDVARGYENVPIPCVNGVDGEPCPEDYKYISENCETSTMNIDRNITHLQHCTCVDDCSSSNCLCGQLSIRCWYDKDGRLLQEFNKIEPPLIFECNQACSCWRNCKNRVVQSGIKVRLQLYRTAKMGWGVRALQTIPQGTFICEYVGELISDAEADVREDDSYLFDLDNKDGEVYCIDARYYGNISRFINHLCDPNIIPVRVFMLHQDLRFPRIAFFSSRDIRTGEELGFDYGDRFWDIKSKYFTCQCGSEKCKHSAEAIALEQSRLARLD
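Signal arises when biotinylated H3K9 peptide, once monomethylated, bridges streptavidin donor and antibody-captured acceptor beads. Enzyme at 20 nM was preincubated 15 min with test compounds; peptide 500 nM and SAM 20 uM then reacted for 2 h.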
Numbers stand for hits; n = inactive; u = inconclusive; x = no result shown; [ ] = another dose, or the depositor's remark. Calls follow the shape of the dose curve; as a rule, active = well fitted curve in the direction sought with a large enough effect; inconclusive = small, poorly fitted or top-dose-only effect, or another doubt; inactive = no such curve, though single readings can be large; an effect the other way counts as inactive or inconclusive.

SMILES	JMJD2A Tudor inh	HP1b chromo inh	GLS inh	BAZ2B block	G9a block
CCOc1ccc(N2C(=O)CC(N)C2=O)cc1 (stereo not drawn)	n	n	n	n	7.94µM
COC(=O)c1ccccc1-n1c(CCC(=O)O)ccc1-c1ccc(F)cc1	n	n	n	n	u
Nc1ccc(-c2ccc(N)c([N+](=O)[O-])c2)cc1[N+](=O)[O-]	n	n	n	n	71µM
CCN(CC)c1ccc(NC(=O)COC(=O)/C=C/c2nc3ccccc3s2)cc1	u	n	n	n	6.3µM
Cc1cc(C)c(C(=O)c2ccccc2C(=O)O)c(C)c1	x	x	n	x	x
Cc1ccc(Nc2nc3ccccc3nc2Nc2c(C)n(C)n(-c3ccccc3)c2=O)cc1	n	n	n	n	n
CCN1CCCc2cc(CN(CCN3CCOCC3)C(=S)Nc3cccc(OC)c3)ccc21	50µM	u	n	14µM	u
CC(C)(C)N(Cc1ccccc1)C(=O)COC(=O)CSc1ccc([N+](=O)[O-])cc1	n	n	n	n	40µM
COc1ccc(N2CCCC2)c(NC(=O)c2ccc([N+](=O)[O-])o2)c1	28µM	35µM	13µM	14µM	u
COc1ccccc1C(O)c1ncc(-c2cccc3ccccc23)[nH]1 (stereo not drawn)	x	x	n	x	x
O=C(CSc1nc2c(c(=O)[nH]1)CCCC2)Nc1ccc(Br)cc1	n	n	n	n	n
Cc1[nH]n(-c2ncc(-c3ccccc3)s2)c(=O)c1C(c1ccc(Cl)cc1)C(C#N)C#N (stereo not drawn)	40µM	u	n	40µM	u
Cc1cccc(-c2nc3c4c(-c5ccccc5)c(-c5ccccc5)oc4ncn3n2)c1	n	n	n	n	n
CCOc1cccc(OCCOCCN(C)C)c1	22.4µM	u	n	u	11.2µM
COc1cc(CN2CC(=O)N(c3ccc(C)c(C)c3)C2=S)cc(OC)c1OC	n	n	n	n	n
CCN(C[C@H]1N[C@@](C)(C(=O)OC)[C@H]2C(=O)N(Cc3ccccc3)C(=O)[C@@H]12)C(=O)c1ccc(C)cc1	n	n	n	x	x
Cc1ccc(S(=O)(=O)CCN2CCN(c3ccccc3)CC2)cc1	n	n	n	n	n
COc1cccc2sc(N3CCN(C(=O)CCS(=O)(=O)c4ccc(F)cc4)CC3)nc12	n	n	n	n	n
CCOC(=O)C1=C(COC(=O)c2ccc(Cl)nc2)NC(=O)NC1C (stereo not drawn)	n	n	n	x	x
COC(=O)c1cc(NS(=O)(=O)c2ccc(Cl)c(N3C(=O)c4ccc(C(=O)O)cc4C3=O)c2)cc(C(=O)OC)c1	n	n	n	0.794µM	n
O=C1/C(=C/c2cccc([N+](=O)[O-])c2)CCc2ccccc21	u	n	n	u	u
C#CCOCCOCCOCCNc1nc(N2CCN(C(=O)[C@H](CCCCN)n3cc([C@@H](N)CO)nn3)CC2)nc(N2CCN(C(=O)[C@H](CCCCN)n3cc([C@@H](N)CC(C)C)nn3)CC2)n1	56.2µM	n	n	x	x
Cc1c(C(=O)N2CCC(C(=O)Nc3ccc(F)cc3)CC2)sc2nc[nH]c(=O)c12	n	n	n	n	n
COc1ccccc1-c1nc(SCC(=O)Nc2ccc(C)c(C)c2)n[nH]1	n	n	n	n	n
CCOC(=O)N/N=C/c1ccc(N2CCOCC2)s1	n	n	n	n	40µM
SMILES	JMJD2A Tudor inh	HP1b chromo inh	GLS inh	BAZ2B block	G9a block
COc1cc(CN2CCN(S(=O)(=O)c3ccccc3)CC2)cc(OC)c1O	n	n	n	n	10µM
COC(=O)c1[nH]c2c(c1C)C(=O)CC(c1ccccc1)C2 (stereo not drawn)	n	n	n	n	n[12.7 µM]
CC(C)CNC(=O)C(=O)NNC(=O)C1CCCCC1	u	n	n	n	20µM
CCN1CCN(C(c2cc(OC)c(OC)c(OC)c2)c2nnnn2C(C)C)CC1 (stereo not drawn)	n	n	n	50µM	u
COc1ccc(C(=O)Nc2ccc(-c3n[nH]c(=S)o3)cc2)cc1	u	n	n	u	1.78µM
COc1ccc(S(=O)(=O)Nc2cc3c4c(c2)CCC(=O)N4CCC3)cc1	n	n	n	n	n
